# Assay outcomes deposited in PubChem by NMMLSC.
# AGP1-GFP MLPCN: modulators of TOR pathway AGP1-GFP in S. cerevisiae; GFP response vs DMSO, % at 10 µM; S. cerevisiae AGP1-GFP multiplex flow cytometry, 3 h; GFP as percent of DMSO wells; 320,000 tested, 0.02% active;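 active = GFP response relative to DMSO above a set limit, near screen average plus 3 SD, cut at about 150% in these data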;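 also: median GFP channel fluorescence of the gated AGP1 strain per well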
# MEP2-GFP yeast: modulators of TOR pathway MEP2-GFP in S. cerevisiae; GFP response vs DMSO, % at 10 µM; S. cerevisiae MEP2-GFP strain, flow cytometry GFP, 3 h; 100% = DMSO control level; AID 2016; 330,000 tested, 0.51% active;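 active = GFP response versus DMSO above a set limit, roughly screen mean plus 3 SD, cut at about 180% in these data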;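 also: median GFP fluorescence of the barcode-gated MEP2-GFP cells per well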
# LAP4 TOR yeast: modulators of TOR pathway LAP4-GFP in S. cerevisiae | S. cerevisiae LAP4-GFP multiplex, flow cytometry GFP, 3 h; median GFP as percent of DMSO wells | GFP response vs DMSO, % at 10 µM | 320,000 tested, 0.34% active | AID 2023;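 active = GFP response vs DMSO above a set limit, about the screen mean plus 3 SD, cut at about 150% in these data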
# CIT2-GFP yeast: modulators of TOR pathway CIT2-GFP in S. cerevisiae | GFP response vs DMSO, % at 10 µM | AID 2029 | 320,000 tested, 0.065% active | S. cerevisiae CIT2-GFP strain, flow cytometry, 3 h; 100 means same as DMSO wells;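 active = GFP response relative to DMSO above a set limit, near the screen mean plus 3 SD, cut at about 150% in these data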;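 also: ratio of well median GFP fluorescence to mean of DMSO wells on the plate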
# RPL19A-GFP yeast: modulators of TOR pathway RPL19A-GFP in S. cerevisiae; 330,000 tested, 0.3% active; S. cerevisiae RPL19A-GFP strain, flow cytometry, 3 h; hits give low values; percent response vs DMSO, % at 10 µM;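 active = percent response vs DMSO below 50%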;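 also: median channel GFP fluorescence of the barcoded RPL19A-GFP strain; ratio of sample median GFP to plate DMSO average so 100% = DMSO; lower means less RPL19A-GFP as with rapamycin TOR inhibition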
# LAP4-GFP pick2: yeast LAP4-GFP modulation, second cherry pick; 590 tested, 20% active; GFP response vs DMSO, % at 10 µM; S. cerevisiae LAP4-GFP strain, flow cytometry GFP, 3 h; AID 2621; shares compounds with LAP4 TOR yeast;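 active = GFP signal as percent of the solvent control above about 150%, meaning raised reporter expression, limit read from the data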;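 also: ratio of well median GFP fluorescence to plate DMSO mean so 100% = DMSO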
# MEP2 cherry2: reconfirmed MEP2-GFP TOR pathway modulator in yeast; shares compounds with LAP4 TOR yeast; S. cerevisiae MEP2-GFP strain, flow cytometry GFP, 3 h; GFP response vs DMSO, % at 10 µM; 590 tested, 10% active; AID 2622;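 active = GFP signal above 150% of the solvent control wells, that is a rise of more than half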;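 also: median channel GFP fluorescence of all gated yeast cells per well; ratio of median GFP to plate DMSO average so 100% = DMSO level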
# RPL19A GFP CP2: reconfirmed modulator of RPL19A-GFP TOR reporter in yeast; S. cerevisiae RPL19A-GFP strain, flow cytometry GFP, 3 h; hits give low values; 100% means same as DMSO wells; shares compounds with LAP4 TOR yeast; 590 tested, 3% active; GFP response vs DMSO, % at 10 µM;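 active = under 65% GFP response relative to DMSO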;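 also: median GFP channel fluorescence per well over the all cells gate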
# CIT2-GFP pick2: reconfirmed modulator of CIT2-GFP TOR reporter in yeast; shares compounds with LAP4 TOR yeast; GFP response vs DMSO, % at 10 µM; 590 tested, 8% active; S. cerevisiae CIT2-GFP strain, flow cytometry GFP, 3 h; DMSO control wells read 100%;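 active = GFP response vs DMSO above about 150%, limit read from the data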;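 also: median green fluorescence per well over all gated yeast cells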
# AGP1 GFP CP2: reconfirmed modulator of AGP1-GFP TOR reporter in yeast | shares compounds with LAP4 TOR yeast | S. cerevisiae AGP1-GFP strain, flow cytometry GFP, 3 h | percent response vs DMSO, % at 10 µM | 590 tested, under 10 active | AID 2643;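 active = over 150 percent of DMSO response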;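 also: median GFP channel fluorescence over all cells without mother daughter split; sample median GFP divided by mean DMSO control so 100% equals DMSO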
# s288c autofluor: counter-screen for compound autofluorescence in yeast s288c cells. shares compounds with LAP4 TOR yeast. S. cerevisiae s288c, 520 nm autofluorescence, flow cytometry, 3 h; hits give high values; zero means same as solvent-only cells. fluorescence change (kMESF span) at 33 µM. 610 tested, under 10 active;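 active = fluorescence span over the dose series, or activity score, above about 33, limit read from the data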
# The depositor's hits bear a star; nt = not tested or not shown; [ ] = another dose, or the depositor's remark. The list is not random: actives were taken first. Their share in the collection is about 0.93%.
SMILES,AGP1-GFP MLPCN,MEP2-GFP yeast,LAP4 TOR yeast,CIT2-GFP yeast,RPL19A-GFP yeast,LAP4-GFP pick2,MEP2 cherry2,RPL19A GFP CP2,CIT2-GFP pick2,AGP1 GFP CP2,s288c autofluor
COc1ccc(C(C)=O)cc1COC(=O)c1cnc(Cl)c(Cl)c1,72.9,134.8,99.5,90.9,63.7,114.2,125.8,97.8,108.5,108.0,nt
CC1=CCC[C@H]2[C@H](C1)C(=O)C[C@@H](C)[C@]2(C)CC/C(=C/CO)CO,102.7,97.2,90.7,96.8,98.3,nt,nt,nt,nt,nt,nt
O=c1oc(/C=C/c2ccc([N+](=O)[O-])s2)nc2ccccc12,102.6,184.9*,153.9*,161.3*,116.2,nt,nt,nt,nt,nt,12.6
CCn1c(N2CCN(C(=S)NCC(C)C)CC2)nc2ccccc21,93.7,99.2,89.7,96.2,96.9,nt,nt,nt,nt,nt,nt
CCc1nc2ccccc2c(=O)n1NC(=O)c1c(O)c2ccccc2n(CC)c1=O,39.5,123.9,86.8,102.6,53.5,125.2,223.6*,42.2*,168.3*,43.8,1.4
O=C(COc1ccccc1)NNC(=S)NC(=O)c1ccc(Cl)cc1Cl,98.2,119.0,219.3*,92.0,108.5,259.5*,185.2*,83.3,122.4,117.5,1.41
COc1cc(S(=O)(=O)Nc2cccc3cn[nH]c23)c(OC)cc1C,107.4,138.8,114.8,167.4*,97.0,110.6,108.2,100.7,101.8,98.8,nt
Fc1ccc(NC(=S)Nc2ccc3nccnc3c2)cc1,39.8,92.7,170.6*,71.8,66.3,103.2,99.6,101.5,104.3,98.3,nt
COc1cc(/C=C2\C(=O)N(CCC#N)N=C2C)c(Br)cc1OC(C)C,86.5,92.0,192.3*,89.4,105.2,nt,nt,nt,nt,nt,-0.41
Cc1ccc(OC(=O)C(F)(F)F)c2c1NCCC2,97.4,100.0,93.6,95.7,94.5,nt,nt,nt,nt,nt,nt
COc1cc(OC)cc(C(=O)NC(C)c2cnn(-c3ccccc3C)c2C)c1 (stereo unspecified),101.5,107.5,90.3,105.3,106.6,nt,nt,nt,nt,nt,nt
CCn1c(=O)c([N+](=O)[O-])c(Cl)c2ccccc21,76.3,94.8,103.5,90.3,62.2,118.3,133.1,71.9,81.4,77.3,nt
Cc1c(Cl)cccc1NC(=O)CN1CCC(NC(=O)C2CCCCC2)CC1,103.6,107.5,104.6,103.3,99.5,nt,nt,nt,nt,nt,nt
CC(=O)CSc1ncnc2c1cnn2-c1ccccc1,102.7,182.8*,148.5,202.7*,120.1,nt,nt,nt,nt,nt,0.1
CN(C)/C=C/C(=O)c1ccc(-c2ccc(Cl)cc2Cl)o1,21.3,159.6,82.9,85.5,58.1,158.7*,148.1,113.0,153.8*,87.0,0.8
O=C(OCn1ncc(Br)c(Br)c1=O)c1ccccc1Cl,96.4,89.8,203.1*,84.4,87.5,nt,nt,nt,nt,nt,0
CC(=O)N(C1=C(Cl)C(=O)c2ccccc2C1=O)C1CCCCC1,7.8,68.6,44.6,67.7,8.2*,nt,nt,nt,nt,nt,7.06
Cc1cc(C)c(C(=O)N2CCCC(Nc3ccc(F)cc3)C2)o1 (stereo unspecified),58.9,85.1,200.9*,74.0,67.0,95.2,96.1,102.1,107.1,98.5,nt
CC(=O)c1ccc(NC(=S)N2CCCC(C(F)(F)F)C2)cc1 (stereo unspecified),103.6,93.9,102.4,104.7,92.1,nt,nt,nt,nt,nt,nt
O=C(O)c1ccc(Oc2c(C(F)(F)F)oc3cc(O)ccc3c2=O)cc1,56.6,163.6,92.5,90.3,55.8,104.2,103.1,97.2,98.7,98.3,nt
O=C(/C=C/c1ccc(Cl)cc1)N(c1ccccn1)C1CCCCC1,104.7,102.1,106.3,104.1,112.1,nt,nt,nt,nt,nt,nt
CC(=O)OCC1=C(C(=O)O)N2C(=O)C(NC(=O)CC(C)c3ccccc3)C2SC1 (stereo unspecified),94.0,88.6,86.3,93.0,92.1,nt,nt,nt,nt,nt,nt
C#CCOc1c(Cl)cc(C2C3=C(CCCC3=O)N(CC(=O)O)C3=C2C(=O)CCC3)cc1OC,32.6,117.3,87.5,79.9,51.9,104.2,117.0,101.5,111.2,99.0,nt
Cc1ccccc1CN(c1ccc(C(=O)NCc2cccnc2)cc1)S(C)(=O)=O,101.7,90.8,94.2,95.8,94.9,nt,nt,nt,nt,nt,nt
NC(=O)C1CCN(C(=O)c2cc(Cl)c3c(c2)OCCO3)CC1,99.4,95.1,182.8*,71.2,83.4,99.0,98.2,100.7,106.3,100.3,nt
SMILES,AGP1-GFP MLPCN,MEP2-GFP yeast,LAP4 TOR yeast,CIT2-GFP yeast,RPL19A-GFP yeast,LAP4-GFP pick2,MEP2 cherry2,RPL19A GFP CP2,CIT2-GFP pick2,AGP1 GFP CP2,s288c autofluor
CCOC(=O)c1ccc(NC(=O)Nc2ncc(Cl)cc2Cl)cc1,62.1,89.3,79.5,81.0,62.7,97.2,111.8,65.1,100.1,66.3,nt
CCOC(=O)CSC1=NC(=O)/C(=C/c2ccc(OC)cc2)S1,92.6,96.3,152.3*,75.4,93.9,nt,nt,nt,nt,nt,2.34
O=C(O)C1Sc2[nH]c(=O)sc2C2c3cc(Br)ccc3OC(=O)C12 (stereo unspecified),90.2,112.4,150.6*,101.2,99.1,nt,nt,nt,nt,nt,3.26
Cc1c(OCc2ccccc2)c(=O)ccn1Cc1ccc(Cl)cc1,97.8,100.3,101.8,104.1,99.6,nt,nt,nt,nt,nt,nt
CCOc1ccc(N/N=C(/C#N)C(N)=O)cc1,118.8,228.1*,209.6*,105.7,78.4,nt,nt,nt,nt,nt,6.95
CC1=NN(c2nc3ccccc3[nH]2)C(=O)C1Cc1ccccc1 (stereo unspecified),56.6,96.9,86.5,69.1,58.0,123.1,141.4,75.8,84.8,74.7,nt
CCOc1ccc(NC2=NCC(=O)N2CCc2ccccc2)cc1,100.4,103.5,98.7,91.6,84.7,nt,nt,nt,nt,nt,nt
CC1(C)C/C(=N\O)C(C(O)c2cccc([N+](=O)[O-])c2)C(C)(C)N1 (stereo unspecified),105.4,103.3,111.5,100.1,101.2,nt,nt,nt,nt,nt,nt
O=c1c2cc(Cl)ccc2nc(-c2ccc([N+](=O)[O-])cc2)n1O,79.4,95.7,134.5,75.6,64.5,157.7*,153.1*,45.6*,144.8,75.4,0.3
COc1ccc(NC2=C(Cl)C(=O)N(CCc3ccccc3)C2=O)cc1,101.7,105.1,95.3,104.0,101.8,nt,nt,nt,nt,nt,0
C=CCOc1ccc(C(=O)/C=C2/C(=O)Nc3ccccc32)cc1,105.4,106.3,105.5,97.3,104.6,nt,nt,nt,nt,nt,-0.2
COc1cccc(/C=C2\Oc3ccc(O)cc3C2=O)c1O,88.0,100.7,78.3,102.1,102.4,nt,nt,nt,nt,nt,nt
